# Test results published in PubChem BioAssay (EPA / NIEHS).
# Calls of active or inactive are those of the source. How the source made its calls: active means hit-call score of the fitted dose curve at least 0.9, where 1 is the maximum; inactive means score below 0.9.
# Target: Myc proto-oncogene protein (Homo sapiens) (UniProt P01106)
# Assay: ATG_Myc_CIS: Attagene CIS-FACTORIAL HepG2 Assay for human Myelocytomatosis (Myc) Proto-Oncogene Transcription Factor (AID 2282990)
# Conditions: HepG2, Attagene cis-reporter transcription factor activity; actives raise or lower the signal
# In short: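 Read-out: fluorescent reporter mRNA fragments resolved by capillary electrophoresis after RT-PCR. Human HepG2 liver cells carried transfected cis-element reporter units and were dosed for 24 h. Gain or loss of signal fitted relative to DMSO baseline.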
# Sequence of Myc proto-oncogene protein (Homo sapiens) (P01106 whole entry, looked up): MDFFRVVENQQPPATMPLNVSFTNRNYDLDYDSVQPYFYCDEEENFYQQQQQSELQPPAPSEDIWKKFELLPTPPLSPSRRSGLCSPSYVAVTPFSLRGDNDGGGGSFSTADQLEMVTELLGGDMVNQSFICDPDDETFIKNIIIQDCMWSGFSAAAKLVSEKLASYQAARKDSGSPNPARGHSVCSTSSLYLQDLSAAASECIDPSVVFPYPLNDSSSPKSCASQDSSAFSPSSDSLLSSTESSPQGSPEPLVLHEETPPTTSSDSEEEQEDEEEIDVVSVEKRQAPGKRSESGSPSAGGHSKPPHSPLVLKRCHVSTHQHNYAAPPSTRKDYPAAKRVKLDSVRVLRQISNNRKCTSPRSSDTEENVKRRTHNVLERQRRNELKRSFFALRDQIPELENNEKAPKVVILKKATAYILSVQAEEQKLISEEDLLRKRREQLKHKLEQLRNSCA
Compound,outcome,AC50
C=CC(C)C#N (stereo not drawn),inactive,
CCCCC(CC)COC(=O)c1ccc(O)cc1 (stereo not drawn),inactive,
CCOC(=O)[C@@H](C)Oc1ccc(Oc2nc3ccc(Cl)cc3o2)cc1,inactive,
CC(C)(C)OC(=O)c1ccc(O)cc1,inactive,
COc1cc(Cl)c(OC)cc1N,inactive,
CCOC(=O)CC(C)O (stereo not drawn),inactive,
CCC(Cl)C(Cl)C(Cl)CC(Cl)C(Cl)C(C)Cl (stereo not drawn),inactive,
COC(C)(C)CC(C)=O,inactive,
O=C(Nc1ccc2c(c1)Cc1ccccc1-2)C(F)(F)F,inactive,
CC(=O)O[C@@H]1C[C@@H]2CC[C@@]1(C)C2(C)C,inactive,
NCC1CCCC(CN)C1 (stereo not drawn),inactive,
CCCCCCCCSCCO,inactive,
CCCCCCC(O)CCCCCCCCCCC(=O)O (stereo not drawn),inactive,
CC1C2CC(CC2C2CCCC(O)C2)C1(C)C (stereo not drawn),inactive,
CCCCCCCCCCCC(=O)OC[C@@H](O)[C@H]1OC[C@H](O)[C@H]1O,inactive,
CCc1cc(C(C)(C)C)c(O)c(C(C)(C)C)c1,inactive,
C=CC(C)(O)CCC=C(C)C (stereo not drawn),inactive,
CCOC(=O)CN,inactive,
CCC1(c2ccccc2)C(=O)NCNC1=O,inactive,
CCc1cc(Cc2cc(CC)cc(C(C)(C)C)c2O)c(O)c(C(C)(C)C)c1,inactive,
CC1(C)C(=O)N(Cl)C(=O)N1Br,inactive,
Cc1cc(C)nc(NS(=O)(=O)c2ccc(N)cc2)n1,inactive,
Cc1cc(=O)oc2cc(N(C)C)ccc12,inactive,
CSc1c(Cl)c(Cl)c(Cl)c(Cl)c1Cl,,167 µM (active)
C=C1CC[C@H](O)C/C1=C/C=C1\CCC[C@]2(C)[C@@H]([C@H](C)/C=C/[C@H](C)C(C)C)CC[C@@H]12,inactive,
IC(I)I,inactive,
CC1(C)O[C@@H]2C[C@H]3[C@@H]4CCC5=CC(=O)C=C[C@]5(C)[C@@]4(F)[C@@H](O)C[C@]3(C)[C@]2(C(=O)CO)O1,inactive,
CCCCCCCCCCCCN1CCCCCC1=O,inactive,
CCCCCCC(C)Nc1ccc(Nc2ccccc2)cc1 (stereo not drawn),inactive,
CC(C=O)Cc1ccc(C(C)(C)C)cc1 (stereo not drawn),inactive,

# System: not listed separately
# Assay: ATG_NF_kB_CIS: Attagene CIS-FACTORIAL HepG2 Assay for human Nuclear Factor Kappa B (NF-kB) (AID 2282991)
# Conditions: HepG2 Attagene cis-factorial NF-kB reporter mRNA; actives raise or lower the signal
# In short: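 Transient MRTU transfection of human HepG2 liver cells → 24 h chemical exposure → total RNA, oligo(dT) RT → PCR, 6-FAM primer extension, HpaI digest 2 h 37 C → CE fragment analysis. Bidirectional fitting, DMSO negative control.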
Compound,outcome,AC50
C=CC(C)C#N (stereo not drawn),inactive,
CCCCC(CC)COC(=O)c1ccc(O)cc1 (stereo not drawn),inactive,
CCOC(=O)[C@@H](C)Oc1ccc(Oc2nc3ccc(Cl)cc3o2)cc1,inactive,
CC(C)(C)OC(=O)c1ccc(O)cc1,inactive,
CN(C)CCOc1ccc(/C(=C(/CCCl)c2ccccc2)c2ccccc2)cc1,inactive,
CCOC(=O)CC(C)O (stereo not drawn),inactive,
COC(=O)c1ccc(OC)cc1,inactive,
CCC(Cl)C(Cl)C(Cl)CC(Cl)C(Cl)C(C)Cl (stereo not drawn),inactive,
CC(=O)O[C@H]1C[C@@H]2CC[C@@]1(C)C2(C)C,inactive,
O=C(Nc1ccc2c(c1)Cc1ccccc1-2)C(F)(F)F,inactive,
CC(=O)O[C@@H]1C[C@@H]2CC[C@@]1(C)C2(C)C,inactive,
NCC1CCCC(CN)C1 (stereo not drawn),inactive,
CCCCCCCCSCCO,inactive,
CC1C2CC(CC2C2CCCC(O)C2)C1(C)C (stereo not drawn),inactive,
CCCCCCCCCCCC(=O)OC[C@@H](O)[C@H]1OC[C@H](O)[C@H]1O,inactive,
CCOC(=O)CN,inactive,
CCC1(c2ccccc2)C(=O)NCNC1=O,inactive,
CCc1cc(Cc2cc(CC)cc(C(C)(C)C)c2O)c(O)c(C(C)(C)C)c1,,17.4 µM (active)
CC1(C)C(=O)N(Cl)C(=O)N1Br,inactive,
Cc1cc(=O)oc2cc(N(C)C)ccc12,inactive,
CSc1c(Cl)c(Cl)c(Cl)c(Cl)c1Cl,inactive,
C=C1CC[C@H](O)C/C1=C/C=C1\CCC[C@]2(C)[C@@H]([C@H](C)/C=C/[C@H](C)C(C)C)CC[C@@H]12,,44.5 µM (active)
O=C(Nc1ccc([N+](=O)[O-])cc1)Nc1ccc([N+](=O)[O-])cc1 (tested in a mixture with another compound),inactive,
Cc1ccc(S(=O)(=O)Oc2ccc(N=Nc3ccc(-c4ccc(N=Nc5c(O)ccc6cc(S(=O)(=O)O)cc(S(=O)(=O)O)c56)c(C)c4)cc3C)cc2)cc1,inactive,
CCCCCCCCCCCCN1CCCCCC1=O,inactive,
CC1(C)C2=CCCC(C)(C)[C@]23CC[C@H]1C3,inactive,
CCCCCCC(C)Nc1ccc(Nc2ccccc2)cc1 (stereo not drawn),inactive,
CCOC(=O)c1ccc(N)cc1,inactive,
